From PubChem BioAssay (NCI)
The panel holds about 79,000 compounds, 15% with a hit somewhere; the sample as a whole holds those more often. Cut-off read from the data, not from the text of the source: active = growth inhibition above about 70%; inactive = the rest.

Key:
[1] = NCI Yeast Anticancer Drug Screen. Data for the mec2-1 strain (AID 157); conditions: S. cerevisiae mec2-1 strain, at 50.0 µM, stronger effect = higher value
Summary of the method: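 Vehicle-treated cultures served as reference for growth inhibition of compound-exposed mec2-1 yeast.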

[2] = NCI Yeast Anticancer Drug Screen. Data for the sgs1 mgt1 strain (AID 161);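 note: 0% = growth of cultures given vehicle only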; conditions: S. cerevisiae sgs1 mgt1 strain, at 50.0 µM, stronger effect = higher value
Summary of the method: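 Read-out: growth inhibition vs vehicle controls. Cells: mutant yeast strain deficient in DNA damage repair.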

[3] = NCI Yeast Anticancer Drug Screen. Data for the cln2 rad14 strain (AID 165);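 note: 0% = growth equal to vehicle treated cultures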; conditions: S. cerevisiae cln2 rad14 strain, at 50.0 µM, stronger effect = higher value
Summary of the method: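 Each compound was tested on cln2 rad14 yeast. Inhibition of growth was calculated against vehicle-exposed controls.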

[4] = NCI Yeast Anticancer Drug Screen. Data for the bub3 strain (AID 167); conditions: S. cerevisiae bub3 mutant strain, at 50.0 µM, stronger effect = higher value
Summary of the method: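 Growth of a checkpoint-deficient yeast mutant is measured after compound exposure. Values represent inhibition relative to vehicle.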

[5] = NCI Yeast Anticancer Drug Screen. Data for the mlh1 rad18 strain (AID 175); conditions: S. cerevisiae mlh1 rad18 strain growth inhibition; at 50.0 µM; stronger effect = higher value
Summary of the method: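 Vehicle-treated cultures served as the reference for growth inhibition in a yeast strain carrying DNA damage repair alterations exposed to each compound.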

Measured: growth inhibition

CC(NC(=O)CCl)c1ccccc1 (configuration not stated)
inactive: [1] -12.2% | [2] -12.9% | [3] 14.4% | [4] 4.25% | [5] 36.4%

Oc1ccccc1CN1CCOCC1 (tested in a mixture with another compound)
inactive: [1] -7.05% | [2] 6.95% | [3] -46.2% | [4] 0.2% | [5] -6.25%

CC(=O)NCC(OC(C)=O)c1ccc2c(c1)[nH]c1ccccc12 (configuration not stated)
inactive: [1] -6.5% | [2] -3.3% | [3] 10.1% | [4] 11.2% | [5] 31.2%

CC(C)C(C)(O)CO (configuration not stated)
inactive: [1] 1.75% | [2] -1.2% | [3] 16.8% | [4] -6.2% | [5] -13.7%

Cc1ccc(S(=O)OC2C3CC4CC(C3)CC2C4)cc1 (configuration not stated)
inactive: [1] 10.3% | [2] 0.2% | [3] 30.8% | [4] 1.25% | [5] 0.75%

Cc1c(O)nc(N)[nH]c1=O
inactive: [1] -24% | [3] 1.7% | [4] -13.3% | [5] -7.2%

CC(C)c1ccc(/C=N\N(C)C)cc1
inactive: [1] 2.05% | [2] -13.8% | [3] -5.6% | [4] -2.9% | [5] -1.75%

CC1(C=O)CCCC2(C)[C@@H]1CCC13CC(CO)C(CC[C@H]12)C3 (some centres not stated)
inactive: [1] 5.7% | [2] 10.8% | [3] 16.6% | [4] 14.1% | [5] 18.6%

CC(C)NC(=O)OCc1c(COC(=O)NC(C)C)c(S(C)(=O)=O)n2c1CCC2
inactive: [1] -4.7% | [2] -15.3% | [3] 7.9% | [4] -1.3% | [5] 6.8%

Cc1ccc([N+](=O)[O-])cc1NC(=O)Oc1cc(=O)oc2ccccc12
inactive: [1] 6.8% | [2] -6.9% | [3] -18.1% | [4] 1.7%

CCCCCCC(C#N)(CCN(C)C)c1ccccc1 (configuration not stated)
inactive: [1] 18.7% | [2] 14.3% | [3] -8% | [4] 50.1% | [5] 22.8%

O=S(=O)(O)C(O)c1ccncc1 (configuration not stated)
inactive: [1] -41% | [2] -6.15% | [3] -1.8% | [4] -4.25% | [5] -22.7%

ClC(Cl)=C(c1ccccc1)c1ccccc1
inactive: [1] 22.4% | [2] 36.5% | [3] 7.15% | [4] -4.45% | [5] 16.9%

CN(C)C(=N)N=C(N)N
inactive: [1] -30.1% | [2] -27.6% | [3] -1.8% | [4] -42.9% | [5] -21.1%

O=[N+]([O-])c1cccc(N=Cc2ccccc2)c1
inactive: [1] 12.9% | [2] -7.4% | [3] 8.15% | [4] 13.8% | [5] 6.05%

c1ccc(CSc2nn[nH]n2)cc1
inactive: [1] -8.1% | [2] -0.8% | [3] -9.65% | [4] -2.45% | [5] -4.95%

CCOC(=O)C12CCC(=O)CC1(O)CCC1(C2)OCCCO1 (configuration not stated)
inactive: [1] -15.9% | [2] -17.9% | [3] -21.8% | [4] 10.9% | [5] 3.85%

Cn1c(N(CCO)CCO)cnc1[N+](=O)[O-]
inactive: [1] 8.8% | [2] -21.8% | [3] -16.4% | [4] -17.6% | [5] -4.8%

O=C(Nc1cccc([N+](=O)[O-])c1)OCC#CCOC(=O)Nc1cccc([N+](=O)[O-])c1
inactive: [1] 7.5% | [2] 13.7% | [3] 11.8% | [4] 9.95% | [5] 16.1%

CCO/C=C1/C(=O)N(C)c2c1c(=O)n(C)c(=O)n2C
inactive: [1] -0.25% | [2] -4.05% | [3] -14.3% | [4] -18.1% | [5] -5.15%

Cc1ccc(SC(C)/C=C/NNC2=NC(c3ccccc3)C(c3ccccc3)=NN2)cc1 (configuration not stated)
inactive: [1] 10.2% | [2] 6.05% | [3] 30.4% | [4] 13.7% | [5] 24.1%

CCCOC(C)OCCC#CCC(C)OC(=O)CC(Cl)(Cl)Cl (configuration not stated)
inactive: [1] -21.4% | [2] 10.7% | [3] -5.35% | [4] -16.1% | [5] -9.35%

Nc1cccc(N2N=C(C(=O)O)CC2=O)c1
inactive: [1] -19.8% | [2] -40.9% | [3] -12.7% | [4] -2.7% | [5] -15.6%

Cc1ccc(Cl)cc1NC(=O)C(Br)C(Br)c1ccccc1 (configuration not stated)
inactive: [1] -7.7% | [2] 11.9% | [3] 0.85% | [4] -0.1% | [5] 6.2%

COC1(OC)C2(Cl)CC(C(=O)O)C1(Cl)C(Cl)=C2Cl (configuration not stated)
inactive: [1] 3.85% | [2] 19.6% | [3] -51.7% | [4] -1.35% | [5] 13.7%

CC(C)(C)c1ccc(N)cc1
inactive: [1] -29.8% | [2] -10.9% | [3] -3.45% | [4] -2.65% | [5] -13.5%

Cc1cc2c(=O)c3ccccc3[nH]c2c(C(=O)O)c1C
inactive: [1] 0.85% | [2] 8.25% | [3] 10.2% | [4] -14.7% | [5] 38.2%

NC(=O)Nc1ccc2ccccc2c1
inactive: [1] -9.75% | [2] 1.65% | [3] -3.95% | [4] -19.8% | [5] -5.25%

CCCCn1nnnc1N
inactive: [1] 6.4% | [2] -8.2% | [3] 12% | [4] 17.8% | [5] 6.85%

NCC1CCCCO1 (configuration not stated)
inactive: [1] 5.1% | [2] 14.2% | [3] -4.1% | [4] -16.7% | [5] -4.65%

Cc1c(C(CC(=O)c2ccccc2)C(=O)O)c2ccccc2n1C (configuration not stated)
inactive: [1] -25.3% | [2] 23.2% | [3] -32.3% | [4] 52% | [5] -11.4%

O=[N+]([O-])c1ccc(N/N=C/C2CCCCCC2)c([N+](=O)[O-])c1
inactive: [1] 13.6% | [2] -0.75% | [4] -14.7% | [5] 4%

Cc1c(Cl)ccc2c1NC(=O)C2(O)CC(=O)c1ccc(Cl)cc1Cl (configuration not stated)
inactive: [1] 18.7% | [2] 0.1% | [3] -13.5% | [4] 10.9% | [5] 23.4%

O=C(O)C1CSC(c2ccccc2O)N1 (configuration not stated)
inactive: [1] -2.75% | [2] -4.6% | [3] -26.9% | [4] 5.4% | [5] -8.75%

Brc1cccc(C2ON=C(c3ccccc3)N2C23CC4CC(CC(C4)C2)C3)c1 (configuration not stated)
inactive: [1] -7.45% | [2] -1.75% | [3] -14.7% | [4] -7.55% | [5] -7.7%
